From PubChem BioAssay
PNC inhibitor: High Content Assay for Compounds that inhibit the Assembly of the Perinucleolar Compartment. PC3M PTB-GFP, PNC prevalence imaging, 16 h; active compounds read low. activity change (PNC), negative = inhibition, % at 10 µM. 140,000 tested, 3.1% active;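 active means readout at or below -70, meaning at least 70% loss of cells showing the perinucleolar compartment, a nuclear body marking cancer cells; inconclusive means readout between -30 and a set limit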;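 further: plate controls were DMSO wells for no effect and camptothecin positive control wells for full effect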
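PC3M cells stably expressing PTB-GFP, 750–1000 cells/well, treated 16 h at 37 °C with compound (23 nl of library stock), in duplicate. After paraformaldehyde fixation and Hoechst stain, imaged at 20x; PNC prevalence scored by image analysis.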
HPGD inh: qHTS Assay for Inhibitors of HPGD (15-Hydroxyprostaglandin Dehydrogenase); 15-hydroxyprostaglandin dehydrogenase [NAD(+)] (Homo sapiens), P15428; purified HPGD, NADH fluorescence kinetic, PGE2 substrate; Potency, µM, for inactives: at the highest dose activity change, negative = inhibition, hits mostly inhibitors; 150,000 tested, 4.3% active; active means well fitted inhibition curve with a large enough effect, not every such curve was filed as active; inconclusive means small, poorly fitted or top-dose-only effect, or another doubt; inactive means no such curve, though single readings can be large or run the other way; further: potency means the concentration at half of the fitted maximal effect; on the % scale 0 is the no-effect control and ±100 the full control effect
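NADH formation kinetics: reaction with 30 uM PGE2 and 1 mM NAD+ (final), 20 nM enzyme, Tris-HCl pH 8 with Tween 20, after 15 min compound preincubation at room temperature. Fluorescence change, last versus first of five reads.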
CBFb-RUNX1 inh: qHTS Assay for Compounds Blocking the Interaction Between CBF-beta and RUNX1 for the Treatment of Acute Myeloid Leukemia. AlphaScreen CBFb-His/RUNX1-biotin binding, biochemical. Potency, µM (doses to about 59.8 µM), for the others: at the highest dose activity, negative = inhibition, most hits filed as inhibitors. 230,000 tested, under 10 active; further: % of control where 0% means no effect
Target sequence (Q01196 whole entry, looked up): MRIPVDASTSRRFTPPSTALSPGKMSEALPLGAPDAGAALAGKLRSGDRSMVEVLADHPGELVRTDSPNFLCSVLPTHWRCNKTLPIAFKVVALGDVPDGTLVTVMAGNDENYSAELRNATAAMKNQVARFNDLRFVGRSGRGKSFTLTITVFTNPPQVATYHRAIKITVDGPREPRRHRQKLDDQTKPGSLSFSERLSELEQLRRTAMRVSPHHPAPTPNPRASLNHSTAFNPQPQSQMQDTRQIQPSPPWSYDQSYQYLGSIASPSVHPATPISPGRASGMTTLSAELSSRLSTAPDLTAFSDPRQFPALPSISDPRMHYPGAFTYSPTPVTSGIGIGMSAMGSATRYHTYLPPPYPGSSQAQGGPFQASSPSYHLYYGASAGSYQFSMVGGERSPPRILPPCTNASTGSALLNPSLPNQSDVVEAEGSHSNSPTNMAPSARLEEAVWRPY
Target sequence (Q13951 whole entry, looked up): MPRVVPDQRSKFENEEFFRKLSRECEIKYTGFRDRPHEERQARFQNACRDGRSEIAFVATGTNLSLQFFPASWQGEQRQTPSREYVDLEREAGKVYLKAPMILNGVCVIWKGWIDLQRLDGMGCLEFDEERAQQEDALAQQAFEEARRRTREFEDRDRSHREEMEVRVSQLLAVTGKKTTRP
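Interaction loss through any mechanism counts as activity. Pre-formed complex of His-CBF-beta and biotin-RUNX1 (30 nM apiece) is incubated with compound 15 min, then with 50 ng nickel and 50 ng streptavidin beads for 90 min before AlphaScreen detection.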
HTT cytoprotect: qHTS Multiplex Assay to Identify Dual Action Probes in a Cell Model of Huntington: Cytoprotection (ATP). PC12 HTT-Q103 induced, cytoprotection, ATP luminescence, 40 h. Potency, µM (top dose mostly 56.4 µM), for the others: cytoprotection (ATP increase), actives largely listed as activators. 230,000 tested, 0.14% active; further: potency means the concentration at half of the fitted maximal effect; % of control where 0% means no effect; nearly all actives have a fitted effect of over 45% in size
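Readout: ATPlite luminescence (ATP level). Model: stable PC12, inducible Htt exon1 Q103-GFP. Inducer: tebufenozide, 100 nM final. Compounds: dose series. No G418 in medium.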
ALDH1A1 inh: qHTS Assay for Inhibitors of Aldehyde Dehydrogenase 1 (ALDH1A1) | AID 1030, 2008 | 220,000 tested, 7.3% active | Aldehyde dehydrogenase 1A1 (Homo sapiens), P00352 | Purified ALDH1A1, NADH fluorescence, propionaldehyde substrate | Potency, µM (series often up to 75.3 µM), without a hit: at the top dose activity, negative = inhibition, usual class: inhibitors; active means well fitted inhibition curve with a large enough effect, not every such curve was filed as active; inconclusive means small, poorly fitted or top-dose-only effect, or another doubt; inactive means no such curve, though single readings can be large or run the other way;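 further: potency means the concentration at half of the fitted maximal effect; plate controls were no enzyme wells and a reference inhibitor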
HttQ103 aggreg: qHTS Multiplex Assay to Identify Dual Action Probes in a Cell Model of Huntington: Aggregate Formation (GFP); PC12 HttQ103-GFP aggregates, Acumen cytometry, 40 h; Potency, µM (titrated, usually from 46.1 µM), without a hit: top-dose activity change, negative = inhibition, usual class: inhibitors; 220,000 tested, 1.1% active; AID 1688, 2009; further: potency means the concentration at half of the fitted maximal effect; on the % scale 0 is the no-effect control and ±100 the full control effect; nearly all actives have a fitted effect of over 60% in size
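PC12 cells stably carrying ecdysone-inducible HTT exon 1 Q103–GFP were induced with tebufenozide (100 nM final) and treated with library compounds in titration. GFP aggregates in lysates were counted by laser scanning cytometry.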
* hit, by the source's call; ? = inconclusive; · = no result given; [ ] = remark or other dose. Sampled rows, rich in hits. Any-hit rate of the full collection: about 11%. Unless noted, the call rests on the fitted dose curve; in most records, active means well fitted curve in the direction sought with a large enough effect; inconclusive means small, poorly fitted or top-dose-only effect, or another doubt; inactive means no such curve, though single readings can be large; an effect the other way counts as inactive or inconclusive.

SMILES	PNC inhibitor	HPGD inh	CBFb-RUNX1 inh	HTT cytoprotect	ALDH1A1 inh	HttQ103 aggreg
Cc1ccc(-c2nnc(CSc3nc4cc5c(cc4cc3C)OCO5)o2)cc1	33	18µM*	15%	-21%[10 µM]	-11%	-17%
CC(C)C[C@H](N)c1nnc(S(=O)(=O)Cc2ccc(F)cc2)o1	-13	25µM*	3%	-157%	1.6µM*	?
C=C1c2ccccc2NC(=S)N1Cc1ccc2c(c1)OCO2	·	·	-4%	-15%[10 µM]	-12%	-3%
O=C(NC1CC1)C1CCN(c2ccc(S(=O)(=O)N3CCOCC3)cc2Cl)CC1	-2	25µM*	3%	-3%	7%	0%
CCOC(=O)c1sc(N)c(C(=O)Nc2ccccc2)c1C	·	·	-3%	-9%[10 µM]	11µM*	-18%[9.22 µM]
COc1ccc(-c2nsc(SCC(=O)NCC3CCCO3)n2)cc1 (configuration not stated)	·	·	10%	-84%	25µM*	5%
Cc1ccc(C(=O)N2CC(C)OC(C)C2)c(Cl)c1 (configuration not stated)	5	16µM*	-9%	-9%	?	-3%[9.22 µM]
Cc1cc(C)n2c(SCC(=O)Nc3cc(C)on3)nnc2n1	-100*	?	0%	-12%[10 µM]	?	-11%
COC(=O)c1cn(NC(=O)c2cccnc2)c(=O)c2ccccc12	12	-12%	8%	1%	3%	13%
COc1ccccc1CN1C(=O)[C@@H]2C(CCC(N)=O)NC3(C(=O)Nc4c3ccc(Cl)c4C)[C@@H]2C1=O (some centres not stated)	49	-8%	3%	-17%[0.074 µM]	0.22µM*	17%
CN(C1CCCCC1)S(=O)(=O)c1ccc(NC(=O)CCC(=O)O)cc1	-26	-26%	0%	2%[0.074 µM]	-9%	-11%
COc1cc([C@@H]2[C@H]3CN(C)CC=C3C(C#N)=C(N)C2(C#N)C#N)cc2c1OCO2	-99*	-19%	-2%	17%[10 µM]	-5%	27%
Cc1ccc(C(=O)NNC(=O)C2CCN(S(=O)(=O)c3ccc(Cl)cc3)CC2)cc1	-22	0%	6%	-24%[10 µM]	6%	-7%
O=[N+]([O-])c1cc2c(cc1/C=N/NS(=O)(=O)c1ccc(Br)cc1)OCO2	·	·	10%	·	3.2µM*	25%
O=C(c1ccco1)N(Cc1cccc([N+](=O)[O-])c1)c1ccc(Br)cc1	·	·	2%	-3%[10 µM]	22µM*	-4%[9.22 µM]
CC(/C=N/NC(=O)Cc1cccs1)=C\c1ccco1	90	-9%	-4%	0%	?	22%
Cc1ccc(S(=O)(=O)NCc2ccncc2)cc1	-26	0%	2%	-6%	-2%	3.5µM*
CCOCC(=O)Nc1cccc(Br)c1	25	25µM*	-30%	8%[0.074 µM]	20µM*	-5%
Cc1ccc(NC(=O)CN2C(=O)S/C(=C\c3cc(C)n(C)c3C)C2=O)cc1	71	-1%	-1%	12%	2%	2%
CCOC(=O)CSc1c(-c2ccccc2)c2cc(Cl)ccc2[nH]c1=O	-17	18µM*	-5%	13%[10 µM]	?	17%
O=S(=O)(c1ccccc1)n1ccc2ccccc21	-7	?	2%	6%	?	11µM*
Cc1ccc(NC(=O)/C(C#N)=C/c2ccc(C)s2)c(C)c1	-11	-24%	1%	-7%	9%	12%[9.22 µM]
O=C(CSc1nnc(SCC(=O)c2ccco2)s1)c1ccco1	-20	32µM*	5%	1%[10 µM]	?	-2%
O=C(COC(=O)c1ccccc1Br)NCCC1=CCCCC1	·	·	9%	-1%	-7%	3%
Cc1cc(/C=C(\C#N)C(=O)Nc2ccccc2)c(C)n1-c1ccc(C(=O)O)cc1	·	·	-1%	-8%[10 µM]	1µM*	1%[9.22 µM]
SMILES	PNC inhibitor	HPGD inh	CBFb-RUNX1 inh	HTT cytoprotect	ALDH1A1 inh	HttQ103 aggreg
CN=C(N)/N=C(\N)Nc1cc2ccccc2c2ccccc12	·	-7%	·	2%[10 µM]	7%[13.5 µM]	·
CC(=O)c1ccc2c(c1)C1C=CCC1C(C(=O)O)N2 (configuration not stated)	·	·	4%	-38%[10 µM]	?	-31%[9.22 µM]
COCC(C)n1c(SCC(=O)N2CCCCC2)nc2ccccc2c1=O (configuration not stated)	14	-13%	-1%	15%[10 µM]	?	2%
Cn1c(=O)c2c(nc(Oc3ccc4c(c3)OCO4)n2Cc2ccc(Cl)cc2)n(C)c1=O	?	-1%	4%	14%[0.074 µM]	11%	11%
CCOC(=O)C1=C(Cc2ccc(F)cc2)C(=O)c2ccccc2C1=O	?	7.9µM*	-10%	-28%	?	-1%[9.22 µM]
COc1cccc(Nc2nc(NCC3CCCO3)c3ccccc3n2)c1 (configuration not stated)	-4	?	-15%	-132%	?	10µM*
CCOC(=O)c1ccc(Nc2nnc3nc(C)cc(C)n23)cc1	6	22µM*	-21%	7%[10 µM]	?	6%
O=C(/C(=C/O)N=Nc1ccccc1)c1ccco1	·	·	1%	35%[10 µM]	14µM*	20%
CN1CCN(C(=O)c2ccc(-n3cccc3)cc2)CC1	?	14µM*	-2%	24%	4%	-9%
O=C(Nc1cccc2oc(=O)ccc12)c1ccc([N+](=O)[O-])cc1[N+](=O)[O-]	25	-13%	9%	·	7.9µM*	10%
CCOC(=O)Cc1ccc(NC(=O)c2ccccc2Br)cc1	·	·	4%	0%	-15%	12%
CCCCCCCCCCCCCCCC(=O)OCC(COP(=O)(O)O)OC(=O)CCCCCCCCCCCCCCC (configuration not stated)	·	-3%	2%	?	0%	·
Cn1cccc1Cc1nnc(SCC(=O)N2CCN(c3ccccc3)CC2)n1-c1ccc(F)cc1	-1	1%	-6%	-25%	14µM*	11%
CC1CCCCC1NC(=O)C1CCN(S(=O)(=O)c2ccc3c(c2)CCC(=O)N3)CC1 (configuration not stated)	20	-15%	-2%	-8%	-5%	2%
Clc1ccccc1Cn1nnc(-c2ccccc2)n1	·	·	-2%	·	-3%	·
O=C(O)c1c2c(nc3ccc(S(=O)(=O)N4CCC(C(=O)NC5CCCC5)CC4)cc13)CCCCC2	-7	-16%	1%	-6%	?	0%
COc1ccccc1-n1cnc2cc(C(=O)NCc3ccco3)ccc21	3	13µM*	-3%	-8%	?	-27%
